About 83,000 compounds went through this panel and 20% of them were active in at least one assay; those are over-represented in the sample as a whole.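 96-well plates, one dose, 48 hours. Percent growth reported; active if below 10.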 The source made the active and inactive calls.
What was measured:
Experiment in all cases: NCI-60 one-dose screen, 48 h (100 = growth as untreated, 0 = no growth, -100 = all killed)
Conditions in all cases: 10 µM unless noted
[1] = test system: NCI-H23 lung
[2] = test system: NCI-H226 lung
[3] = test system: NCI-H322M lung
[4] = test system: HOP-62 NSCLC
[5] = test system: NCI-H460 lung
[6] = test system: NCI-H522 lung
[7] = test system: A549/ATCC NSCLC
[8] = test system: 786-0 renal
[9] = test system: COLO 205 colon
[10] = test system: DU-145 prostate
[11] = test system: K-562 leukemia
[12] = test system: MALME-3M melanoma
[13] = test system: MDA-MB-231 breast
[14] = test system: RXF 393 renal
[15] = test system: SF-268 CNS
[16] = test system: SF-295 CNS
[17] = test system: SF-539 CNS
[18] = test system: UACC-257 melanoma
[19] = test system: M14 melanoma

Structure (SMILES)	growth [1]	growth [2]	growth [3]	growth [4]	growth [5]	growth [6]	growth [7]	growth [8]	growth [9]	growth [10]	growth [11]	growth [12]	growth [13]	growth [14]	growth [15]	growth [16]	growth [17]	growth [18]	growth [19]
COc1cc(C2CC(c3ccc(C)cc3)=NN2C=O)ccc1Oc1nc2c(c(=O)n(C)c(=O)n2C)n1C (stereo not given)	85.3% (inactive)	84% (inactive)	60.8% (inactive)	115% (inactive)	98.6% (inactive)	98.3% (inactive)	52% (inactive)	110% (inactive)	110% (inactive)	64.5% (inactive)	88.3% (inactive)	87.8% (inactive)	84.8% (inactive)	98.6% (inactive)	58.1% (inactive)	69.8% (inactive)	116% (inactive)	-31.3% (active)	77.5% (inactive)
O=C(/C=C/c1ccccc1Br)c1cccc(OCCCCOc2cccc(C(=O)/C=C/c3ccccc3Br)c2)c1	89.3% (inactive)	89.9% (inactive)	98.8% (inactive)	103% (inactive)	95.5% (inactive)	90.7% (inactive)	87.7% (inactive)	104% (inactive)	103% (inactive)	104% (inactive)	94.6% (inactive)	99.6% (inactive)	104% (inactive)	96.9% (inactive)	101% (inactive)	95.5% (inactive)	102% (inactive)	94.1% (inactive)	88% (inactive)
CC(C)(CCc1ccccn1)C(=O)CCCc1ccccn1	106% (inactive)	104% (inactive)	116% (inactive)	105% (inactive)	106% (inactive)	108% (inactive)	99% (inactive)	99.9% (inactive)	96.4% (inactive)	109% (inactive)	95% (inactive)	70.4% (inactive)	96.2% (inactive)	117% (inactive)	105% (inactive)	120% (inactive)	114% (inactive)	109% (inactive)	98.7% (inactive)
CC(=O)O[C@@H]1CC2C(C)(C)CCCC2(C)C2=C1C(=O)C(C(C)C)=CC2=O (stereo not given in full)	8.94% (active)	-78% (active)	-19.1% (active)	-25.6% (active)	-8.52% (active)	-27.1% (active)	-35% (active)	16% (inactive)	-50.8% (active)	-19.2% (active)	6.8% (active)	-12.8% (active)	-15% (active)	-57.8% (active)	27.1% (inactive)	-34.1% (active)	-39.3% (active)	-52% (active)	-60.9% (active)
O=C(c1ccccc1)C1OC1C(=O)c1ccccc1 (stereo not given)	3.63% (active)	61.1% (inactive)	75.4% (inactive)	21% (inactive)	64.1% (inactive)	8.93% (active)	70.4% (inactive)	15.1% (inactive)	27.6% (inactive)	1.5% (active)	9.28% (active)	30.5% (inactive)	25.9% (inactive)	2.72% (active)	39.5% (inactive)	72.8% (inactive)	24.5% (inactive)	40.2% (inactive)	17.3% (inactive)
COc1ccc(-c2nn(C(=O)NCCN(C)C)cc2-c2ccncc2)cc1Cl	63.5% (inactive)	46.4% (inactive)	109% (inactive)	16% (inactive)	27.4% (inactive)	28.2% (inactive)	32.6% (inactive)	34.8% (inactive)	25.1% (inactive)	77.6% (inactive)	16.5% (inactive)	53.8% (inactive)	54.5% (inactive)	44.6% (inactive)	44.8% (inactive)	24% (inactive)	25.6% (inactive)	64.4% (inactive)	45.8% (inactive)
Cc1cc([N+](=O)[O-])c(C)cc1N	103% (inactive)	101% (inactive)	107% (inactive)	103% (inactive)	109% (inactive)	77.5% (inactive)	104% (inactive)	103% (inactive)	121% (inactive)	115% (inactive)	100% (inactive)	104% (inactive)	90.3% (inactive)	105% (inactive)	105% (inactive)	109% (inactive)	105% (inactive)	109% (inactive)	104% (inactive)
Oc1c(C(Nc2cccc3ccccc23)c2ccccc2)ccc2cccnc12 (stereo not given)	41.8% (inactive)	50.6% (inactive)	37.2% (inactive)	52.2% (inactive)	5.7% (active)	16.1% (inactive)	33.6% (inactive)	-13.6% (active)	38% (inactive)	35% (inactive)	11.6% (inactive)	31.7% (inactive)	17.8% (inactive)	69.4% (inactive)	23.4% (inactive)	7.99% (active)	43.3% (inactive)	22.5% (inactive)	0.701% (active)
O=C(N/N=C\c1cc(Br)ccc1O)c1ccncc1	43.5% (inactive)	39.9% (inactive)	41% (inactive)	15% (inactive)	6.66% (active)	-27.2% (active)	55.6% (inactive)	18.4% (inactive)	7.89% (active)	39.4% (inactive)	20.3% (inactive)	46.5% (inactive)	46.6% (inactive)	54.9% (inactive)	35.4% (inactive)	55.7% (inactive)	34.3% (inactive)	11.5% (inactive)	19.2% (inactive)
CC(C)c1ccc(-c2cnc3nonc3n2)cc1	56.2% (inactive)	77.5% (inactive)	65.8% (inactive)	57.7% (inactive)	70.5% (inactive)	20% (inactive)	53.2% (inactive)	10.6% (inactive)	38.1% (inactive)	30.9% (inactive)	6.39% (active)	61.2% (inactive)	38.5% (inactive)	37.7% (inactive)	62.4% (inactive)	48.9% (inactive)	14.5% (inactive)	52% (inactive)	7.59% (active)
CS(=O)(=O)c1ccc(C(=O)N/N=C/c2cccc3ccccc23)cc1	89.6% (inactive)	83.7% (inactive)	93.9% (inactive)	74.9% (inactive)	66.8% (inactive)	4.48% (active)	41.3% (inactive)	90.9% (inactive)	85.7% (inactive)	88.8% (inactive)	27.8% (inactive)	69.7% (inactive)	97.1% (inactive)	99.3% (inactive)	85.7% (inactive)	76% (inactive)	89.3% (inactive)	41.1% (inactive)	66.8% (inactive)
C=C1C(=O)O[C@H]2[C@H]1CC/C(COC(=O)NCc1ccc(Cn3c(=O)sn(CCCl)c3=O)cc1)=C\CC[C@@]1(C)O[C@@H]21	103% (inactive)	79.8% (inactive)	95.1% (inactive)	75.3% (inactive)	97.8% (inactive)	-68% (active)	86% (inactive)	32.4% (inactive)	-48.1% (active)	36.9% (inactive)	-13% (active)	-28.3% (active)	73.5% (inactive)	5.98% (active)	85.2% (inactive)	107% (inactive)	83.1% (inactive)	49.8% (inactive)	29.5% (inactive)
OC(CCCCCCCCC(O)CN1CCc2ccccc2C1)CN1CCc2ccccc2C1 (stereo not given)	101% (inactive)	99.9% (inactive)	87.5% (inactive)	103% (inactive)	108% (inactive)	105% (inactive)	101% (inactive)	94.7% (inactive)	101% (inactive)	108% (inactive)	97.3% (inactive)	97.5% (inactive)	98% (inactive)	110% (inactive)	102% (inactive)	83.2% (inactive)	101% (inactive)	98.5% (inactive)	109% (inactive)
CC1(C)OC2OC3C(CN)OC(c4ccccc4)OC3C2O1 (stereo not given)	99.5% (inactive)	107% (inactive)	125% (inactive)	93.9% (inactive)	124% (inactive)	99% (inactive)	107% (inactive)	104% (inactive)	103% (inactive)	108% (inactive)	104% (inactive)	120% (inactive)	101% (inactive)	122% (inactive)	93.2% (inactive)	123% (inactive)	106% (inactive)	105% (inactive)	120% (inactive)
O=C(/C=C/c1ccco1)c1ccccc1O	93.5% (inactive)	99.6% (inactive)	105% (inactive)	109% (inactive)	108% (inactive)	88.3% (inactive)	101% (inactive)	96.8% (inactive)	119% (inactive)	108% (inactive)	117% (inactive)	121% (inactive)	111% (inactive)	92.4% (inactive)	99.4% (inactive)	110% (inactive)	98.2% (inactive)	112% (inactive)	105% (inactive)
Cc1[nH]c2ccccc2c1C1=CC(=O)C=CC1=O	92.8% (inactive)	94.2% (inactive)	120% (inactive)	94.7% (inactive)	111% (inactive)	-24.4% (active)	93.2% (inactive)	84.3% (inactive)	55.7% (inactive)	103% (inactive)	33.4% (inactive)	123% (inactive)	87.7% (inactive)	115% (inactive)	83.7% (inactive)	127% (inactive)	79.1% (inactive)	91.6% (inactive)	79.4% (inactive)
CCC1=CC2CN(C1)Cc1c([nH]c3ccccc13)[C@@](C(=O)OC)(c1cc3c(cc1OC)N(C)[C@H]1[C@@](O)(C(=O)OC)[C@H](OC(C)=O)[C@]4(CC)C=CCN5CC[C@]31[C@@H]54)C2 (stereo not given in full)	3.64% (active)	-1.33% (active)	70% (inactive)	19.8% (inactive)	3.4% (active)	-4.74% (active)	11% (inactive)	-8.81% (active)	-75% (active)	-30.1% (active)	17% (inactive)	44.5% (inactive)	30.3% (inactive)	47.1% (inactive)	17.4% (inactive)	15.4% (inactive)	6.49% (active)	59.1% (inactive)	-36.8% (active)
Clc1ccccc1CNc1c2ccccc2nc2ccccc12	21.6% (inactive)	38.9% (inactive)	27% (inactive)	40.9% (inactive)	8.83% (active)	28.5% (inactive)	19.2% (inactive)	24.5% (inactive)	0.525% (active)	31.8% (inactive)	5.33% (active)	19% (inactive)	29% (inactive)	15% (inactive)	46.6% (inactive)	21.7% (inactive)	6.15% (active)	44.3% (inactive)	18.1% (inactive)
Cc1ccc([C@H]2c3[nH]c4ccccc4c3C[C@H]3C(=O)N(CCCCCCC(=O)NO)CC(=O)N23)cc1	63.8% (inactive)	94.2% (inactive)	55.6% (inactive)	52.9% (inactive)	48.7% (inactive)	24.2% (inactive)	85.6% (inactive)	82.1% (inactive)	47.3% (inactive)	60.5% (inactive)	20.2% (inactive)	19.5% (inactive)	44.4% (inactive)	51.5% (inactive)	68.6% (inactive)	67.4% (inactive)	52.6% (inactive)	50.5% (inactive)	43.6% (inactive)
CN(C)CCNC(=O)n1cc(-c2ccncc2)c(-c2cc(O)cc(Cl)c2)n1	108% (inactive)	102% (inactive)	128% (inactive)	98.2% (inactive)	93.5% (inactive)	115% (inactive)	107% (inactive)	81.4% (inactive)	88.6% (inactive)	102% (inactive)	74.8% (inactive)	6.11% (active)	88.6% (inactive)	84.4% (inactive)	96.8% (inactive)	117% (inactive)	82.5% (inactive)	40.6% (inactive)	27.6% (inactive)
